Results reported in PubChem BioAssay AID1117361 (Southern Research Institute, 2015).
Out of some 3,600 compounds screened, about 900 (25%) were called active. The rule behind the calls is not given here. A selection follows. Measured potencies and affinities stand elsewhere.

What follows are compounds tested against Protein Tat (Human immunodeficiency virus type 1 group M subtype B (isolate HXB2)) (UniProt P04608) (assay: inhibitors of Tat binding to TAR RNA, dose response, counter-screen for Vif-APOBEC3G degradation inhibitor project, biochemical, fluorescence polarization, FAM-labeled TAR RNA (AID 1117361)). Conditions: outcome: dose series up to 100 µM unless noted; series mostly up to 100 µM.

Row | Structure (SMILES) | outcome
1 | Cc1cc(O)c(-c2n[nH]c3c2C(c2cccc(O)c2)N(Cc2cccnc2)C3=O)cc1Cl (stereo not given) | inactive
2 | N#Cc1c(NC(=O)CSc2nnnn2C2CCCCC2)sc2c1CCCC2 | inactive
3 | CCCn1c2ccccc2c2nnc(SC(CC)C(=O)Nc3sc4c(c3C#N)CCCC4)nc21 (stereo not given) | inactive
4 | CCCC(C)NC(=O)CSCc1ccc(OC)cc1 (stereo not given) | inactive
5 | CCNc1nc(NCC)nc(OCCNS(=O)(=O)c2cc(C)ccc2C)n1 | inactive
6 | COc1ccccc1C=NC(CO)C(O)c1ccc([N+](=O)[O-])cc1 (stereo not given) | inactive
7 | O=C(NCN1C(=O)C2C3C=CC(C3)C2C1=O)OC1CCCCC1 (stereo not given) | inactive
8 | Cc1c(NC(=O)NCCN2C(=O)C3C4C=CC(C4)C3C2=O)c(=O)n(-c2ccccc2)n1C (stereo not given) | inactive
9 | C=CCc1c(C)nc2c(C(=O)O)cnn2c1C | inactive
10 | Cc1ccccc1-c1nc(CN2CCC(C(=O)N3CCN(c4ccccn4)CC3)CC2)c(C)o1 | inactive
11 | COc1ccc(-c2cc(-c3ccccc3)c(C#N)c(S(C)=O)n2)cc1 (stereo not given) | inactive
12 | Cc1cccc(C)c1NC(=O)c1ccc(-n2cnnn2)cc1 | inactive
13 | COc1ccc(C2=NOC(C(=O)NCc3cccs3)C2)cc1OC (stereo not given) | inactive
14 | Cc1cccc(N2C(=O)CN=C2Nc2nc(C)cc(C)n2)c1 | inactive
15 | COc1ccc(/C=N/OCC(=O)Nc2cc(C)on2)cc1OC | inactive
16 | COC(=O)C1CCN(c2ccc([N+](=O)[O-])cc2)CC1 | inactive
17 | O=C(Nc1ccc(N2CCCCC2)cc1)c1cc([N+](=O)[O-])cc([N+](=O)[O-])c1 | inactive
18 | CC1(C)Cc2ccccc2C(/C(=N/O)C(N)=O)=N1 | inactive
19 | COc1ccc2cnn(CCOc3cc(C)ccc3C(C)C)c(=O)c2c1OC | inactive
20 | Cc1nc(N(C)C)c2sc(=S)n(C)c2n1 | inactive
21 | Cc1cccc(NC(=O)CSc2nnc(CCC(=O)Nc3ccc(C)c(Cl)c3)n2C)c1 | inactive
22 | CCCCc1nccn1CCn1ccnc1CCCC | inactive

Row | Structure (SMILES) | outcome
23 | CCc1ccc(C2C(C(C)=O)=C(C(=O)OC)Nc3nnnn32)cc1 (stereo not given) | inactive
24 | COC(=O)COc1ccc(S(=O)(=O)Nc2ccc(C(N)=O)cc2)cc1C | inactive
25 | COc1ccc(S(=O)(=O)Nc2cc(SCC(=O)O)c(O)c3ccccc23)cc1 | inactive
26 | CCc1ccc(CCC(=O)Nc2ccc(S(N)(=O)=O)cc2)o1 | inactive
27 | Cc1onc(-c2ccccc2)c1CNC(=O)C1COc2ccccc2O1 (stereo not given) | inactive
28 | CCc1cccc(NC(=O)Cn2ncn3c(cc4ccccc43)c2=O)c1 | inactive
29 | O=S(=O)(c1ccc(OCc2nc3ccccc3s2)c(Cl)c1)N1CCOCC1 | inactive
30 | COc1ccc(C(=O)N2CC3(C)CC2CC(C)(C)C3)cc1 (stereo not given) | inactive
31 | Cc1ccc(OCCN2CCCCCC2)c(C)c1 | inactive
32 | Cc1cccc(N/C=C/C(=C(C#N)C#N)N(C)C)c1 | inactive
33 | CN(C)S(=O)(=O)c1ccc(NC(=O)c2cc3ccccc3o2)cc1 | inactive
34 | Cc1cc(SCC(=O)N/N=C/c2ccc(O)c(O)c2O)c(C)cc1Br | inactive
35 | CCn1c(C)nc2cc(C(=O)NNC(=O)CCC3CCCCC3)ccc21 | inactive
36 | Cc1c(/C=N\NC(=O)c2csc3ccccc23)cnn1C | inactive
37 | COc1cccc(/C=N/NC(=O)c2cnccn2)c1O | inactive
38 | CCN(CC)S(=O)(=O)c1cccc(NN=c2c(=O)c3ccccc3c2=O)c1 | inactive
39 | CC1CCCCC1NC(=S)Nc1cccc(S(=O)(=O)N(C)C)c1 (stereo not given) | inactive
40 | CNC(=O)CN(C)S(=O)(=O)c1ccc(F)cc1 | inactive
41 | C=CCSc1nnc(NC(=O)CSc2nnc(C)s2)s1 | inactive
42 | COc1ccc(C(=O)n2nc(-c3ccccc3)nc2SC)cc1 | inactive
43 | CCOc1ccc(NC(=O)C2CCCN(S(=O)(=O)c3c(C)n[nH]c3C)C2)cc1 (stereo not given) | inactive
44 | CCCNC(=O)Cn1c2ccccc2c2nc(=O)cc(C)n21 | inactive

Row | Structure (SMILES) | outcome
45 | CCOC(=O)c1c(C)[nH]c(C(=O)CSc2nnc(C3CC3)n2N)c1C | inactive
46 | CN(C)S(=O)(=O)N1CCN(c2ccc(Cl)cc2)CC1 | inactive
47 | CCCC(=O)NC(C)C(c1cccs1)N1CCN(C)CC1 (stereo not given) | inactive
48 | Cc1ccc(S(=O)(=O)N(C)c2ccccc2C(=O)N2CCCC2)cc1 | inactive
49 | COc1cc(C(=O)NNC(=S)NCc2ccco2)cc(OC)c1OC | inactive
50 | O=C(NCCc1ccccc1)c1ccc2c(c1)N(Cc1ccccc1)C(=O)CS2=O (stereo not given) | inactive
51 | COc1ccc(C(=O)NCc2cccnc2)cc1OC | inactive
52 | O=C(CCS(=O)(=O)c1cccs1)Nc1ccc(C(=O)NCc2ccccc2)cc1 | inactive
53 | O=C(Cc1ncn[nH]1)NCCc1ccccc1 | inactive
54 | COc1ccc(CCNC(=O)Cn2nnc(-c3cccc(OC)c3OC)n2)cc1OC | inactive
55 | CCS(=O)(=O)N1CCC(C(=O)NCc2ccccn2)CC1 | inactive
56 | CC(C)(C)c1ccc(S(=O)(=O)NCc2ccc(C(=O)NCc3ccccn3)cc2)cc1 | inactive
57 | O=C(NCc1ccco1)c1ccc2snnc2c1 | inactive
58 | CC(c1nnc(SCn2nnc3ccccc3c2=O)n1-c1ccc(Cl)cc1)N(C)C (stereo not given) | inactive
59 | COc1cccc(-c2nc(CS(=O)(=O)CC(=O)NC3CC3)c(C)o2)c1 | inactive
60 | CCOc1ccc(N2CC(C(=O)NCC(=O)Nc3ccc(F)c(F)c3F)CC2=O)cc1 (stereo not given) | inactive
61 | NS(=O)(=O)c1ccc(NC(=O)c2ccccc2C(=O)N2CCCCC2)cc1 | inactive
62 | CCN(C(=O)CCc1nc(-c2ccccc2F)no1)c1cc(OC)ccc1OC | inactive
63 | COc1ccccc1NC(=O)COC(=O)c1cc2c(s1)CCC2 | inactive
64 | CCOC(=O)c1cccc2c(=O)c(C(=O)c3ccc(Cl)cc3)c(C(=O)OC)[nH]c12 | inactive
65 | C/C(=N\OC(=O)c1ccc(F)cc1)c1sc(-c2ccccc2)nc1C | inactive
66 | CC1CCc2cc(F)ccc2N1C(=O)C1(C)CC1(Cl)Cl (stereo not given) | inactive

Row | Structure (SMILES) | outcome
67 | C/C(=N\O)C(=O)NCc1ccccn1 | inactive
68 | O=C(NCc1ccccn1)c1ccc(Cn2cc(Br)cn2)o1 | inactive
69 | O=C(NC1=CC(=O)c2ccccc2C1=O)c1ccccc1 | inactive
70 | Cc1ccc(NC(=O)CNC(=O)COc2ccccc2)nc1 | inactive
71 | COc1ccc2cc(C(=O)N3CCOCC3)sc(=O)c2c1OC | inactive
72 | COc1ccccc1/C=C/C=C1N=C(/C=C/c2ccc(Cl)cc2)OC/1=O | inactive
73 | COc1ccc(/C=C(/NC(C)=O)C(=O)O)cc1 | inactive
74 | COc1ccc(OC)c(/C(O)=C/C(=O)C(=O)Nc2ccccc2OC)c1 | inactive
75 | COc1ccc(/C=C/C(=O)NC(=S)Nc2ccccn2)cc1 | inactive
76 | CN1C(=O)CC(N2CCN(C(=O)c3ccccc3)CC2)C1=O (stereo not given) | inactive
77 | Cc1cc(-n2ccnc2)n2c(nc3ccccc32)c1C#N | inactive
78 | COc1cc(-n2cnnn2)ccc1S(=O)(=O)N1CCOCC1 | inactive
79 | CCCn1c(=O)c(-c2ccccc2)c(O)c2ccccc21 | inactive
80 | O=C1c2ccccc2S(=O)(=O)N1CC(O)COc1ccc(Br)cc1 (stereo not given) | inactive
81 | CCOC(=O)C1C(c2ccc(O)c(OCC)c2)NC(=S)NC1(O)C(F)(F)F (stereo not given) | inactive
82 | CS(=O)(=O)c1ccc(Cl)c(NC(=O)COC(=O)COc2ccc3c(c2)CCC3)c1 | inactive
83 | COc1ccc(CNC(=O)CN(CC2CCCO2)C(=O)CNS(=O)(=O)c2ccc(C)cc2)cc1 (stereo not given) | inactive
84 | COc1ccc(OC)c(NC(=O)c2[nH]c(C)c(C(C)=O)c2C)c1 | inactive
85 | COc1ccc(OC)c(/C(O)=C/C(=O)C(=O)Nc2cc(C)ccc2OC)c1 | inactive
86 | COc1cccc(CNC(=O)Cn2c(=O)oc3ccccc32)c1OC | inactive
87 | COc1ccc(CC(=O)OCc2cc3ccc(C)cc3[nH]c2=O)cc1 | inactive
88 | N=c1sccn1CC(=O)Nc1ccc2c(c1)CCC2 | inactive

Row | Structure (SMILES) | outcome
89 | COc1ccc(OC)c(C2C(C(=O)c3cc4ccccc4o3)=C(O)C(=O)N2c2cc(C)on2)c1 (stereo not given) | inactive
90 | CCC(C)NC(=S)NNC(=O)c1ccc(C(C)(C)C)cc1 (stereo not given) | inactive
91 | Cc1cc2c(=Cc3ccc(N(C)C)cc3)c3ccccc3n2[n+]1C | inactive
92 | COc1cccc(C=Nc2cc(C(C)C)c(O)cc2C)c1O | inactive
93 | Oc1cccc(/C=N/NC(=S)NCCN2CCOCC2)c1O | inactive
94 | COc1cccc(CC(NC(C)=O)C(=O)NC2CCN(S(=O)(=O)c3ccc4ccccc4c3)CC2)c1 (stereo not given) | inactive
95 | COc1ccccc1N1CCN(CC(O)COCCOc2ccc(Br)cc2)CC1 (stereo not given) | inactive
96 | CC(=O)Nc1ccc(C(=O)Nc2cccc(-c3cnc4ccccc4n3)c2)cc1 | inactive
97 | CC(=O)Nc1ccc(N/C=C/C(=O)C(C)(C)C)cc1 | inactive
98 | Cc1ccc(NC(=O)c2ccc(Cl)c(N3C(=O)C=CC3=O)c2)cc1 | inactive
99 | Cc1cc(C)c(C)c(OCCCOc2cccc3cccnc23)c1 | inactive
100 | Cc1nnc(SCC(=O)N2CCN(c3ccccc3)CC2)n1C1CC1 | inactive
101 | COc1ccc(/C=N/NC(=O)c2ccc3ccccc3c2)cc1OS(=O)(=O)c1ccc(NC(C)=O)cc1 | inactive
102 | COC(=O)c1sccc1NC(=O)c1cc(-c2ccc(C)cc2C)nc2ccccc12 | inactive
103 | Cc1ccc(C(=O)N/C(=C/c2cccnc2)C(=O)NCc2ccco2)cc1 | inactive
104 | O=C(CNC(=O)/C(=C\c1ccccc1)NC(=O)c1ccc(Br)cc1)OCc1ccccc1 | inactive
105 | O=C(NCC1CCCO1)c1ccc(CS(=O)(=O)Cc2ccc(F)cc2)o1 (stereo not given) | inactive
106 | Cc1cc(C(F)(F)F)n2nc(C(=O)O)c(Cl)c2n1 | inactive
107 | O=C1NC(=Nc2ccc(F)cc2)SC1Cc1ccc(F)cc1 (stereo not given) | inactive
108 | COc1ccc(NC(=O)/C(C#N)=C\c2cc(C)n(-c3ccc(Oc4ccc([N+](=O)[O-])cn4)cc3)c2C)cc1 | inactive
109 | O=C(O)c1ccc(S(=O)(=O)c2ccc([N+](=O)[O-])cc2[N+](=O)[O-])cc1 | inactive
110 | CCCN(CCC)S(=O)(=O)c1cc(Br)cc2c1N(C(=O)CC)CC2 | inactive
